In PubChem BioAssay:
This is one part of the list. Calls of active or inactive are those of the source.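 How the source made its calls, unless noted: active means mean inhibition above about 50% in the one-dose retest (limit read from the data); inactive means the rest.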

Legend:
[1] = biological target: Sentrin-specific protease 8 (Homo sapiens) (UniProt Q96LD8); assay: human SENP8 peptidase blockers, hit retest – biochemical, luminescence, single concentration, confirmation (AID 488912;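 active means mean inhibition across replicates above about 50%, limit read from the data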); conditions: Recombinant SENP8, Z-RLRGG-aminoluciferin luminescence, 60 min; at 12.5 µM; hits give high values
[2] = biological target: Sentrin-specific protease 6 (Homo sapiens) (UniProt Q9GZR1); assay: inhibition of human SENP6 catalytic domain – biochemical, luminescence, single concentration, confirmation (AID 488915); conditions: recombinant SENP6, Z-RLRGG-aminoluciferin luminescence; at 12.5 µM; hits give high values
[3] = biological target: Sentrin-specific protease 7 (Homo sapiens) (UniProt Q9BQF6); assay: human SENP7 peptidase blockers, hit retest – biochemical, luminescence, single concentration, confirmation (AID 488917); conditions: recombinant SENP7, Z-RLRGG-aminoluciferin luminescence, 40 min; at 12.5 µM; hits give high values
[4] = biological target: Caspase-3 (Homo sapiens) (UniProt P42574); assay: human caspase-3 activity blockade, out-of-family – biochemical, single concentration, selectivity assay for SENP inhibitor project, confirmation (AID 488918;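 active means mean inhibition above about 50%, limit read from the data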;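 further: plate controls were enzyme with DMSO for no effect and wells without caspase-3 for full effect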); conditions: purified caspase-3, Z-DEVD-aminoluciferin luminescence, 60 min; at 12.5 µM; hits give high values
[5] = Ultra-Glo luciferase signal interference – biochemical, single concentration, SENP8 reaction pre-completed, artefact control for SENP inhibitor project, confirmation (AID 488919;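 active means mean inhibition above about 50% when retested at one dose, limit read from the data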;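 further: plate controls were DMSO wells with completed reaction for no effect and substrate without enzyme for full effect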); conditions: Pre-incubated SENP8/Z-RLRGG-aminoluciferin, luciferase luminescence interference; at 12.5 µM; hits give high values

Measured: inhibition

Chain of Sentrin-specific protease 8 (Homo sapiens) (Q96LD8 whole entry, looked up, the tested form may be a part): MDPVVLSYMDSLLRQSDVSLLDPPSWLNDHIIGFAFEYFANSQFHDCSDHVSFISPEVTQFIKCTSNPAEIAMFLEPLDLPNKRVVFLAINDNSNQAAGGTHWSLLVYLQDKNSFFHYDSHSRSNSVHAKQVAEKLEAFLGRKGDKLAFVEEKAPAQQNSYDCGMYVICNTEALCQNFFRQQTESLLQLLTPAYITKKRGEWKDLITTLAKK
Chain of Sentrin-specific protease 7 (Homo sapiens) (Q9BQF6 706-1050 limits assumed): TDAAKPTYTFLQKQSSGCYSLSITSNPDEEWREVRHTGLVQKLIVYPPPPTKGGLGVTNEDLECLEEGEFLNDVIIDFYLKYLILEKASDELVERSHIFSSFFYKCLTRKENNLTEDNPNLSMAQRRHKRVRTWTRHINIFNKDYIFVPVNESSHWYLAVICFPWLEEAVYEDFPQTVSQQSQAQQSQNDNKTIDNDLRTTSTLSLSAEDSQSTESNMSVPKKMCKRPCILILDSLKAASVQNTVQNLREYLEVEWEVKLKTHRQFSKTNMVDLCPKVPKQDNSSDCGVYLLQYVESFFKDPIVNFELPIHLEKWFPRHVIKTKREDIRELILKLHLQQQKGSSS
Chain of Caspase-3 (Homo sapiens) (P42574 28-227 limits assumed): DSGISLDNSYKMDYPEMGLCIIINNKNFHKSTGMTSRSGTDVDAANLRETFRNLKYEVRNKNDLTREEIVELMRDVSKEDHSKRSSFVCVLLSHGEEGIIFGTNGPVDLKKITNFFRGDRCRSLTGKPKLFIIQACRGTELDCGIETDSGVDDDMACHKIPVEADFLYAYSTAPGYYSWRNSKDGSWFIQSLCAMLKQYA
Chain of Sentrin-specific protease 6 (Homo sapiens) (Q9GZR1 628-1112 limits assumed): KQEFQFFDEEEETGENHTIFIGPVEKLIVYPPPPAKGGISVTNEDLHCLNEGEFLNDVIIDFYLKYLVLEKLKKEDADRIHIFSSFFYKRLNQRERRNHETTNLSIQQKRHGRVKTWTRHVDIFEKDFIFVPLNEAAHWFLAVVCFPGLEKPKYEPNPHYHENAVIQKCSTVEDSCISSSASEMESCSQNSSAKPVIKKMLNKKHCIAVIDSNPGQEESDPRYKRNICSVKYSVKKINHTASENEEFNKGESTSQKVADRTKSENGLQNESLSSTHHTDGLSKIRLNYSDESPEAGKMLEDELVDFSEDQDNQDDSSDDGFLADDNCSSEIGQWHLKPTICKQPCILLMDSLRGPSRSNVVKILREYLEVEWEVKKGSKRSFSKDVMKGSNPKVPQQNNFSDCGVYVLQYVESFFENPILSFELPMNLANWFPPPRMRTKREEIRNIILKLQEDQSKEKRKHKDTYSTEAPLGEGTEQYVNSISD

CC(=O)Oc1ccc2c(=O)oc(-c3ccc([N+](=O)[O-])cc3)nc2c1
inactive: [1] -6.1% | [2] -1.5% | [3] -2.9% | [4] -2.9% | [5] -4.7%

O=C(O)c1ccc2c3c(cccc13)C(=O)N(OS(=O)(=O)c1ccccc1)C2=O
inactive: [1] 36.6% | [2] 29.2% | [4] 10.4%
active: [3] 68.5% | [5] 53.8%

Cc1c(Cl)cccc1NC(=O)Nc1ccc(C(=O)N2CCCC2)cc1
active: [3] 77.1% | [4] 60.3%
inactive: [1] 20.5% | [2] 43% | [5] 11.4%

COc1ccccc1OCc1nc2ccccc2s1
active: [1] 96.7% | [2] 97.3% | [3] 102% | [4] 96% | [5] 95.3%

N/C(=N\OC(=O)c1ccc2c(c1)OCO2)c1ccc(Br)cc1
inactive: [1] -7.4% | [2] 15.2% | [3] 11.9% | [4] 17.8% | [5] 3.3%

CCc1ccc(C(=O)COC(=O)c2ccco2)cc1
active: [1] 62.7% | [2] 62% | [3] 83.3% | [4] 74.5% | [5] 68%

c1ccc(-c2noc(-c3cccs3)n2)nc1
active: [1] 90% | [2] 91.3% | [3] 98.9% | [4] 95.4% | [5] 90.1%

COc1cccc(C(=O)c2cc3ccc(O)cc3oc2=O)c1
active: [1] 98.7% | [2] 100% | [3] 103% | [4] 98.7% | [5] 98%

CCN1CC=C2C(C#N)=C(N)C(C#N)(C#N)[C@H](c3ccoc3)[C@H]2C1
inactive: [1] -12.3% | [2] -5.5% | [3] -13.6% | [4] 1.7% | [5] -10.5%
